# Active and inactive are the calls of the source.
# Tests used:
# [1] = test system: Human papillomavirus type 1a protein E7 (residues 44-93); assay: HPV1a E7 fragment binders on microarrays, primary screen, biochemical, small-molecule microarray, residues 44-93, 635 nm fluorescence (AID 1108); conditions: small-molecule microarray binding, fluorescence 635 nm; higher = more signal;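 note: E7 fragment applied at 1 µg/mL in TBST for 1 h at 4 C; score combines spot fluorescence with its signal to noise ratio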
# [2] = modulators of HCV replicon luciferase signal, primary screen, HCV replication inhibitor project, Huh7 cells, luciferase reporter (AID 1109); conditions: 48 h, higher = more signal;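 note: huh7 hepatoma cells harbouring a luciferase neomycin HCV replicon reporter; luciferase luminescence as measure of HCV replicon replication; test concentration not given here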
# [3] = target: Left-right determination factor 2 (Homo sapiens) (UniProt O00292); assay: LEFTY2 binders on small-molecule microarrays, primary screen, biochemical, small-molecule microarray, 635 nm fluorescence scan (AID 1110); conditions: LEFTY2 binding, higher = more signal
# Chain of Left-right determination factor 2 (Homo sapiens) (O00292 whole entry, looked up): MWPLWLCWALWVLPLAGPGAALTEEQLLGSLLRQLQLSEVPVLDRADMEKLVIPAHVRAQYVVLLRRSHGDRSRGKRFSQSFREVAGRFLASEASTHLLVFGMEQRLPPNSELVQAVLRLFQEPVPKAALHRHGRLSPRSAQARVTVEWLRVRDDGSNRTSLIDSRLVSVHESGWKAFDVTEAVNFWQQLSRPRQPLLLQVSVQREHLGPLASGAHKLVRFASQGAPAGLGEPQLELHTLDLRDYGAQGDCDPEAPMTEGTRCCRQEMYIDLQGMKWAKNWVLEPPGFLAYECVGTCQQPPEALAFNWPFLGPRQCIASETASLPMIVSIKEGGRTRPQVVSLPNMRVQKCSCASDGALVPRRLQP
# [4] = target: Calmodulin-1 (Homo sapiens) (UniProt P0DP23); assay: CALM1 binders on microarrays, EGTA buffer, profiling panel, biochemical, small-molecule microarray, Cy5-labelled CALM1 (AID 1111); conditions: Cy5-CALM1 binding fluorescence, higher = more signal;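 note: labelled calmodulin applied in Tris saline Tween buffer holding calcium plus EGTA and DTT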
# [5] = target: Calmodulin-1 (Homo sapiens) (UniProt P0DP23); assay: calcium-bound CALM1 binders on microarrays, profiling panel, artefact control for SMM control-protein annotation, biochemical, small-molecule microarray, Cy5-labelled CALM1, plus calcium (AID 1112); conditions: Cy5-CALM1 binding fluorescence, higher = more signal;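 note: score merges spot fluorescence with signal to noise from triplicate slides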
# [6] = small-molecule microarray binders of probe aWnt5a, primary screen, biochemical, biotinylated probe, 635/667 nm fluorescence (AID 1113); conditions: higher = more signal;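 note: score merges 667 nm fluorescence intensity with signal-to-noise per printed feature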
# [7] = small-molecule microarray binders of probe aShh, primary screen, biochemical, biotinylated probe, 635/667 nm fluorescence (AID 1114); conditions: higher = more signal;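 note: probe is biotin-labelled aShh protein from a stem cell growth factor screen; measures binding of labelled protein to compounds printed on the slide; score merges feature fluorescence at 667 nm with signal-to-noise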
# [8] = small-molecule microarray binders of probe aNog, primary screen, biochemical, biotinylated probe, 635/667 nm fluorescence (AID 1115); conditions: higher = more signal;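 note: probe is biotinylated aNog protein used at 0.15 µg/mL for 1 h at 4 C; z-score combines 667 nm fluorescence of each spot with its signal to noise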
# [9] = target: Torsin-1A-interacting protein 1 (Homo sapiens) (UniProt Q5JTV8); assay: LAP1 binders from COS7 cell lysate, primary screen, small-molecule microarray, 635/667 nm fluorescence (AID 1116); conditions: COS7-hLAP1 lysate binding, 635 nm fluorescence, higher = more signal
# Chain of Torsin-1A-interacting protein 1 (Homo sapiens) (Q5JTV8 whole entry, looked up): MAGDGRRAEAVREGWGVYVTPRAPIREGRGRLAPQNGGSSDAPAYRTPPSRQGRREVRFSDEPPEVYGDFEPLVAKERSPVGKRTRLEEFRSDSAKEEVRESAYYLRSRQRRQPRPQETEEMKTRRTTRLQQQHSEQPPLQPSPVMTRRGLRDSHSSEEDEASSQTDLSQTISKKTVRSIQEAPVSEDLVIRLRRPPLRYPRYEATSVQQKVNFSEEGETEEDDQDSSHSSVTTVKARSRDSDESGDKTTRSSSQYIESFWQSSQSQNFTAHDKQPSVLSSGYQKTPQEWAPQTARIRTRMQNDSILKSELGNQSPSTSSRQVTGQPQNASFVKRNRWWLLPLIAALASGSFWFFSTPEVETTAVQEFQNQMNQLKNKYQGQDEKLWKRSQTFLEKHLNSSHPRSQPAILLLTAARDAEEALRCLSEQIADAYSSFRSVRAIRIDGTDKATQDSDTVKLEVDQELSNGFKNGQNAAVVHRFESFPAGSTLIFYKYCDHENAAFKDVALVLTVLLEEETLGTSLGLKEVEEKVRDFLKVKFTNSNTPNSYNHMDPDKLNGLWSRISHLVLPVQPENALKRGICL
# [10] = target: Alpha-bungarotoxin (Bungarus multicinctus) (UniProt P60615); assay: alpha-bungarotoxin binders on microarray, profiling panel, artefact control for SMM control protein annotation, biochemical, small-molecule microarray, Alexa647 label, 635/667 nm fluorescence (AID 1117); conditions: alpha-BTX-A647 binding fluorescence, higher = more signal
# Chain of Alpha-bungarotoxin (Bungarus multicinctus) (P60615 whole entry, looked up): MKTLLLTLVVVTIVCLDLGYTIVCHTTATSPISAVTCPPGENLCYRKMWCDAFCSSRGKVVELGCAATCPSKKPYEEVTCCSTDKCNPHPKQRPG
# Albumin (Bos taurus) = Albumin (Bos taurus) (UniProt P02769); assay: bovine serum albumin binders on microarray, profiling panel, artefact control for SMM control protein annotation, biochemical, small-molecule microarray, Alexa647 label, 635/667 nm fluorescence (AID 1118); conditions: BSA-A647 binding, fluorescence 635 nm, higher = more signal;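 note: score merges 667 nm emission intensity and signal-to-noise per printed compound spot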
# Chain of Albumin (Bos taurus) (P02769 whole entry, looked up): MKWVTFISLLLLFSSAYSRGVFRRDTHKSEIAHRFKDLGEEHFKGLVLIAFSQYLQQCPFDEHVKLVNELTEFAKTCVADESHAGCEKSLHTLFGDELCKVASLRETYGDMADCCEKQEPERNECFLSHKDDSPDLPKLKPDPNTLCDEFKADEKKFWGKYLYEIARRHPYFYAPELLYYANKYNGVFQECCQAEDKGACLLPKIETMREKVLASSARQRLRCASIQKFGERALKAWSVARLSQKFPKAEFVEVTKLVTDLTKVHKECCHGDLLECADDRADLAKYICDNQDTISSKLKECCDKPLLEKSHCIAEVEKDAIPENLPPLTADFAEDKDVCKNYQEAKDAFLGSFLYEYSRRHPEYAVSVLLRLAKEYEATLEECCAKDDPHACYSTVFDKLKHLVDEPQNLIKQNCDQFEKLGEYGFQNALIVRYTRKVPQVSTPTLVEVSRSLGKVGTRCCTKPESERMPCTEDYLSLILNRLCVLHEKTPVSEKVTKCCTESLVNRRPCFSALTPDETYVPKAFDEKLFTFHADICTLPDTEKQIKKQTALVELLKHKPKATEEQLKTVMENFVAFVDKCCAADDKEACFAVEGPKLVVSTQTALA
# [11] = small-molecule microarray binders of probe aXIP, primary screen, biochemical, NeuroSMM set, 635/667 nm fluorescence (AID 1119); conditions: higher = more signal, called active from +8 up or from −8 down;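 note: probe is the protein aXip251-270 applied at 1 µg/mL to compound-printed slides; binding of probe to printed compounds measured as 667 nm fluorescence plus signal to noise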
# [12] = small-molecule binders of probe aNOTCH3, primary screen, biochemical, small-molecule microarray, 635/667 nm fluorescence (AID 1120); conditions: higher = more signal;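 note: probe is a biotin-tagged antibody raised against NOTCH3 rather than NOTCH3 protein; score merges spot fluorescence near 667 nm with spot signal to noise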
# [13] = small-molecule binders of probe aNOTCH2, primary screen, biochemical, small-molecule microarray, 635/667 nm fluorescence (AID 1121); conditions: higher = more signal;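 note: score merges feature fluorescence read at 667 nm with its signal to noise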
# [14] = target: Carbonic anhydrase 2 (Homo sapiens) (UniProt P00918); assay: CAII small-molecule binders, profiling panel, biochemical, small-molecule microarray, Alexa647-labelled CAII (AID 1122); conditions: CAII-A647 binding fluorescence, higher = more signal
# [15] = COS7 lysate on small-molecule microarray, probe aHis, 635 nm (AID 1123); conditions: COS7 cell lysate, fluorescence, higher = more signal;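 note: z-score combines 667nm fluorescence intensity with signal-to-noise per printed compound spot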
# [16] = compound binding in COS7 lysate, probe aLAP1, primary screen, cell lysate, small-molecule microarray (AID 1124); conditions: probe aLAP1, fluorescence, higher = more signal;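 note: lysate comes from COS7 cells expressing LAP1 and is applied at 0.3 µg/mL; score merges spot fluorescence near 667 nm with signal-to-noise over triplicate slides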
# Sam68 (KHDRBS1) = assay: Sam68 small-molecule binders, primary screen, biochemical, small-molecule microarray, 635 nm fluorescence (AID 1125); conditions: small-molecule microarray binding, higher = more signal;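 note: score merges 667 nm channel intensity with signal to noise over triplicate slides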
# [17] = test system: Chordin-like protein 2 (CHRDL2); assay: CHRDL2 small-molecule binders, primary screen, biochemical, small-molecule microarray, 635 nm fluorescence (AID 1126); conditions: small-molecule microarray binding, fluorescence 635 nm; higher = more signal;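 note: printed compound slides probed with Chrdl2 protein at 4 µg/mL for 1 h at 4 C; score merges 667 nm emission intensity with signal to noise over three replicate slides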
# [18] = target: Concanavalin-A (Canavalia ensiformis) (UniProt P02866); assay: ConA small-molecule binders, primary screen, artefact control for SMM control protein annotation, biochemical, small-molecule microarray, Alexa647 label, 635 nm (AID 1127); conditions: ConA-A647 binding fluorescence, higher = more signal;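 note: z combines 667 nm emission intensity with signal-to-noise across three replicate slides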
# Chain of Concanavalin-A (Canavalia ensiformis) (P02866 whole entry, looked up): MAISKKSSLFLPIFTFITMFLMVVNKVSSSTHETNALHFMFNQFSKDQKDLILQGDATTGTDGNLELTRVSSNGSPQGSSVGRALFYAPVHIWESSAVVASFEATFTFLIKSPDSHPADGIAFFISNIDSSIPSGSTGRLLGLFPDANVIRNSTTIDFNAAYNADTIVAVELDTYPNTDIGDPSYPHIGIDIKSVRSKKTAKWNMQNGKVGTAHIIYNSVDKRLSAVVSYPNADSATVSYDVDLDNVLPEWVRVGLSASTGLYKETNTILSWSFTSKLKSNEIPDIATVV
SMILES,composite z-score [1],z-score [2],composite z-score [3],composite z-score [4],composite z-score [5],composite z-score [6],composite z-score [7],composite z-score [8],composite z-score [9],composite z-score [10],composite z-score (Albumin (Bos taurus)),composite Z-score [11],composite z-score [12],composite z-score [13],composite z-score [14],composite z-score [15],composite z-score [16],composite z-score (Sam68 (KHDRBS1)),composite z-score [17],composite z-score [18]
COCCOC(=O)N1C(=O)[C@@]2(c3cc(C#CCC(C(=O)OC)C(=O)OC)ccc31)[C@H](c1ccc(O)cc1)N1[C@H](c3ccccc3)[C@H](c3ccccc3)OC(=O)[C@H]1[C@@H]2C(=O)Nc1nc2ccccc2s1,1.11,-0.149,0.616,1.38,-0.563,-0.0684,-0.017,0.112,0.83,2.23,0.703,0.179 (inactive),0.146,-0.126,0.342,1.17,0.447,1.3,0.627,1.15
COC(=O)[C@]1(CCC(=O)OC(C)(C)C)N=C(c2ccc(OCCCO)cc2)O[C@@H]1c1ccccc1N=[N+]=[N-],0.892,-2.05,-0.557,-0.175,-0.875,0.0403,-0.119,0.504,0.468,0.302,-0.257,0.62 (inactive),-0.122,-0.0618,0.589,1.63,0.254,0.68,-0.444,0.589
CN1C(=O)C2C(C3CC3)C=C3CN(Cc4cccc(Cl)c4)[C@@H]([C@@H](O)Cc4ccccc4)C3C2C1=O (stereo not given in full),1.36,-1.6,0.526,0.283,-0.469,-0.244,-0.462,-0.332,0.648,1.04,0.363,0.996 (inactive),0.147,-0.104,0.225,1.17,-0.0531,1.3,0.231,1.06
COCCOC(=O)N1C(=O)[C@@]2(c3cc(C#Cc4ccc(OC)cc4)ccc31)[C@H](c1ccc(OCCO)cc1)N1[C@H](c3ccccc3)[C@H](c3ccccc3)OC(=O)[C@H]1[C@@H]2C(=O)NC[C@H](O)c1ccccc1,1.12,-1.69,1.25,1.15,0.842,0.0078,-0.273,0.338,0.851,1.4,0.314,0.217 (inactive),0.154,0.0022,0.471,0.575,0.511,1.3,0.311,1.16
CC(C)(C)N1CC=CC23O[C@@H]4C=CCOC(=O)[C@@H]4[C@H]2C(=O)N(CCO)[C@@H]3C1=O (stereo not given in full),0.0175,-0.471,-1.37,-0.605,0.546,-0.15,0.0136,-0.364,-0.843,-0.7,0.439,0.256 (inactive),-0.446,-0.196,0.671,1.95,-0.719,-0.738,-2.63,-0.634
COc1ccc([Si](C)(C)[C@H]2[C@H](CC(=O)N3Cc4ccccc4C[C@H]3CO)O[C@@]3(C(=O)N(C)c4ccccc43)[C@@H]2C)cc1,1.42,-4.34,0.77,0.125,-1.29,-0.124,-0.0146,-0.299,0.712,2.48,0.656,0.673 (inactive),0.163,-0.11,0.686,1.89,0.941,1.28,1.37,1.01
COC(=O)[C@]1(Cc2ccccc2)N=C(c2ccc(OCCCO)cc2)O[C@@H]1c1ccccc1CN=[N+]=[N-],1.37,-3.37,-0.383,0.63,-0.293,-0.0944,0.0796,0.537,1.11,1.01,-0.847,0.384 (inactive),0.0259,-0.0017,0.403,1.98,-0.0103,0.745,0.214,0.656
CN(C)C(=O)[C@]1(Cc2ccccc2)N=C(c2ccc(OCCCO)cc2)O[C@@H]1c1ccccc1CN=[N+]=[N-],1.41,-2.79,-0.273,1.09,0.781,0.027,0.116,-0.294,1.62,1.15,0.981,0.0333 (inactive),0.34,0.0488,0.582,2.63,0.407,1.31,-0.321,0.922
O=C1c2ccccc2[C@@]2(Cc3ccccc3N(Cc3ccccc3)C2=O)[C@H](c2ccc(CO)cc2)N1Cc1ccccc1Cl,-0.728,0.0868,-0.44,-0.223,0.306,-0.202,-0.412,0.105,-0.881,-0.0792,0.705,0.0507 (inactive),-0.279,-0.171,-0.391,-0.222,0.147,-0.633,-0.688,-0.709
C=CC1c2cc(O)c(OC)cc2CCN1C (stereo not given),-0.728,-1.02,-0.94,0.504,1.04,-0.112,-0.243,-0.348,0.381,-0.383,0.582,0.694 (inactive),-0.136,-0.126,0.886,-0.0207,0.0879,-0.589,-0.644,-1.24
NC(=O)NCC#Cc1ccc2c(c1)[C@]1(C(=O)N2)[C@H](c2ccc(OCCO)cc2)N2[C@H](c3ccccc3)[C@H](c3ccccc3)OC(=O)[C@H]2[C@@H]1C(=O)O,-0.979,-0.591,-0.644,0.024,0.991,-0.122,-0.102,0.281,0.561,2.44,0.544,0.196 (inactive),-0.0918,-0.132,0.256,0.157,-0.23,-0.761,-0.736,1.04

# Reference: PubChem BioAssay
